Here are results for 71 molecules from PubChem BioAssay AID686978 (National Center for Advancing Translational Sciences (NCATS), 2013).

Out of some 420,000 compounds screened, about 64,000 (15%) were called active. Roughly 27% stayed inconclusive and do not appear here. Calls come from the whole dose curve; as a rule, active = well fitted inhibition curve with a large enough effect; inconclusive = small, poorly fitted or top-dose-only effect; inactive = flat fitted curve, though single readings scatter. Not all results are given here.
% is set by controls: 0 for no effect and ±100 for the full control effect; potency is the fitted concentration of half-maximal effect.

A short description of the experiment: qHTS for Inhibitors of human tyrosyl-DNA phosphodiesterase 1 (TDP1): qHTS in cells in absence of CPT. Note: nearly all actives have a fitted effect of over 55% in size. To be noted: DT40 Tdp1-/- hTDP1 cells, no CPT, ATP luminescence, 48 h; activity change, negative = growth inhibition: at 46.2 µM (top of the series). The essentials:
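Growth of hTDP1-complemented DT40 Tdp1-knockout cells is measured by ATP luminescence after at least 48 hr compound exposure at 37 °C, with DMSO substituting for the 20 nM CPT used in the parallel screen.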
As to `CN(C)S(=O)(=O)c1ccc(NC(=O)COC(=O)Cn2[nH]c(=O)c3ccccc3c2=O)cc1`, the “activity change, negative = growth inhibition” value was 4.3% (inactive).
Same read-out and setting: then `CSCCC(NC(=O)COc1ccccc1)C(=O)Nc1ccc(C)cc1` (stereo unspecified), with -28.3% (inactive).
`Cc1cc(=O)oc2cc(OC(C)C(=O)NCCc3ccc(S(N)(=O)=O)cc3)ccc12` (stereo unspecified): the “activity change, negative = growth inhibition” value was 15.8% (inactive).
For `O=C(NCCCO)C(=O)Nc1c2c(nn1-c1ccc(F)cc1)CSC2`, the “activity change, negative = growth inhibition” value is -5.47% (inactive).
On the same count and under the same terms, then `CSc1ncccc1C(=O)Nc1nc2ccc(F)cc2s1`, with -12% (inactive).
As to `COC(=O)c1cc(NC(=O)C2C3C=CC(C3)C2C(=O)O)cc(C(=O)OC)c1` (stereo unspecified), the “activity change, negative = growth inhibition” value is 3.17% (inactive).
Still for that read-out and setting: as for `CS(=O)(=O)N(CC(=O)NCc1ccco1)c1ccc2c(c1)OCO2`, the figure is -0.836% (inactive); as for `Nc1nnc(SCC(=O)NC2CCCc3ccccc32)s1` (stereo unspecified), 15.3% (inactive).
The same measure, in the same setting: then `CCCC(NC(=O)c1ccco1)c1nc2ccccc2[nH]1` (stereo unspecified), with -28.5% (inactive).
As for `CCOC(=O)c1nnn2c1nc(N1CCN(c3ccccc3)CC1)c1ccccc12`, the Potency is 14.6 µM (active).
As for `Cc1ccc(NC(=O)CSc2nc3ccccc3c3nc(CCn4cncc4C)nn23)cc1F`, the Potency is 20.6 µM (active).
For `OCC1(CO)CC2(C1)CC(CO)(CO)C2`, the “activity change, negative = growth inhibition” value was 1.95% (inactive).
Consider `O=C(c1ccc(NS(=O)(=O)c2ccc3[nH]c(=O)[nH]c3c2)cc1)N1CCCCC1`, for which the “activity change, negative = growth inhibition” value is -0.463% (inactive).
As for `Cc1ccc(N2CC(C(=O)Nc3cc(Cl)ccc3-n3cncn3)CC2=O)cc1` (stereo unspecified), the “activity change, negative = growth inhibition” value was -23.3% (inactive).
As to `O=Cc1c(NCCCN2CCCC2=O)c2ccccc2[nH]c1=O`, the “activity change, negative = growth inhibition” value is -12.5% (inactive).
Still for that read-out and setting: then `C[C@H](CO)N1C[C@H](C)[C@@H](CN(C)S(=O)(=O)c2ccc(F)cc2)Oc2ccc(NC(=O)CCC(F)(F)F)cc2C1=O`, with -26.2% (inactive); and `CC(=O)Nc1ccc(NC(=O)CSCc2cnn(-c3ccccc3)c2-n2cccc2)cc1`, with -14.5% (inactive).
Turning to `CC(=O)NC(NC(=S)Nc1c(C)n(C)n(-c2ccccc2)c1=O)C(Cl)(Cl)Cl` (stereo unspecified), the “activity change, negative = growth inhibition” value is 6.77% (inactive).
With `O=C(Oc1cccnc1)c1cc2ccccc2oc1=O`, the “activity change, negative = growth inhibition” value was -3.98% (inactive).
Regarding `CCc1nn(CC(=O)N2CCN(c3cc(C)ccc3C)CC2)c(=O)c2cc3occc3n12`, the “activity change, negative = growth inhibition” value was -16.9% (inactive).
Same read-out and setting: as for `CCOc1ccc(NC(=O)CC2C(=O)N(c3cccc(OC)c3)C(=O)N2C2CCCCC2)cc1` (stereo unspecified), the figure is -25.8% (inactive).
Still for that read-out and setting: as for `CCOC(=O)C1=C(c2ccccc2)O/C(=C(/C(=O)OC)C(F)(F)F)S1`, the figure is -21.6% (inactive).
Consider `O=C(Nc1ccc(NC(=O)c2cccs2)cc1)c1ccc2ccccc2c1`, for which the “activity change, negative = growth inhibition” value is 1.73% (inactive).
On the same count and under the same terms, as for `CN(CC(=O)Nc1ccccc1F)CC(=O)Nc1ccccc1Br`, the figure is -24.5% (inactive); as for `O=C(Nn1cnnc1)c1cc(Cl)ccc1Cl`, -10.9% (inactive); as for `Cc1oc(-c2ccccc2F)nc1CS(=O)CC(=O)NCCN1CCCCC1C` (stereo unspecified), 25.6% (inactive).
Consider `COc1ccc(CCN(C)C(=O)C2CCCN(Cc3ccc(OC)c(OC)c3)C2)cc1OC` (stereo unspecified), for which the “activity change, negative = growth inhibition” value was -13.7% (inactive).
The same measure, in the same setting: then `Cc1ccc(CNC(=O)COc2ccc3c(c2)CCC3)cc1`, with -13.2% (inactive).
In the case of `Cc1cccc(NC(=O)c2ccc([N+](=O)[O-])o2)c1`, the Potency was 9.2 µM (active).
As for `O=C(/C=C\NCC(=O)c1ccccc1)c1ccccc1`, the “activity change, negative = growth inhibition” value is -16.2% (inactive).
The same measure, in the same setting: then `Cc1cc(C)n2nc(SCC(N)=O)nc2n1`, with -3.37% (inactive).
The same measure, in the same setting: as for `c1ccc(-n2ncc(-c3nn[nH]n3)n2)cc1`, the figure is -9.83% (inactive); as for `COc1ccccc1OCCCC(=O)Nc1ccc2c(c1)OCCO2`, -24.4% (inactive); as for `C/C(Cc1ccccc1)=N\NC(=O)CNC(=O)c1ccc2c(c1)OCCO2`, -18% (inactive).
Still for that read-out and setting: as for `Cc1ccccc1CN1C(=O)CSCC1(C)C(=O)Nc1c(C)cccc1C` (stereo unspecified), the figure is -2.46% (inactive).
As for `COCC(=O)N1CCc2ccc(NC(=O)c3ccccc3Cl)cc2C1`, the “activity change, negative = growth inhibition” value was 18.5% (inactive).
Same read-out and setting: as for `COc1ccc(C)cc1S(=O)(=O)NC1CCCCC1`, the figure is -6.83% (inactive); as for `CC1CCCN(S(=O)(=O)c2ccc(-c3ccc(=O)[nH]n3)o2)C1` (stereo unspecified), -8.44% (inactive).
Turning to `Cc1nn(CC(=O)N2CCN(c3cccc(C(F)(F)F)c3)CC2)c(=O)c2cc3sccc3n12`, the “activity change, negative = growth inhibition” value was -19.1% (inactive).
Consider `Cc1ccc(Nc2nc(N)nc(CN3CCN(Cc4ccccc4)CC3)n2)cc1Cl`, for which the Potency is 16.4 µM (active).
In the case of `c1ccc2cc3[nH]c(CN4CCCCC4)nc3cc2c1`, the “activity change, negative = growth inhibition” value was -10.7% (inactive).
Regarding `COc1cc(Cl)c(C)cc1Nc1nnc(-n2nc(C)cc2C)c2ccccc12`, the “activity change, negative = growth inhibition” value is -24% (inactive).
The same measure, in the same setting: as for `CSc1nc(-c2ccco2)nn1C(=O)c1ccccc1Cl`, the figure is -11.7% (inactive).
As to `CN1/C(=C\C(=O)c2cccnc2Cl)C(C)(C)c2ccccc21`, the Potency was 16.4 µM (active).
Turning to `CC1(C)C=Cc2c(ccc(C(=O)/C=C/c3ccccc3)c2O)O1`, the Potency was 8.91 µM (active).
With `CC(=O)c1nc2ccccc2n1Cc1ccccc1`, the “activity change, negative = growth inhibition” value was -0.649% (inactive).
As for `CCOC(=O)c1cc(=O)c2ccc(OCc3ccccc3)cc2o1`, the “activity change, negative = growth inhibition” value is -11.2% (inactive).
Still for that read-out and setting: then `CC(C)C(C)(C#N)NC(=O)CSc1nc2scc(-c3ccccc3)c2c(=O)[nH]1` (stereo unspecified), with -17.6% (inactive); and `Cc1cc(O)ccc1-c1cnc2ccccc2n1`, with -24.8% (inactive); and `COc1cccc(C2=CC(=O)C[C@H](c3ccc(F)cc3)C2)c1OC`, with -29.4% (inactive).
In the case of `c1ccc(C[C@H]2CNCCN2CCC23CC4CC(CC(C4)C2)C3)cc1`, the Potency was 10.3 µM (active).
Consider `Cc1ccc(C2CC2C(=O)NN)cc1` (stereo unspecified), for which the “activity change, negative = growth inhibition” value was -0.402% (inactive).
On to `C=CCN1C(=NC(=O)COc2ccccc2)SC2CS(=O)(=O)CC21` (stereo unspecified), for which the Potency entry was “inactive”.
Regarding `COC(CNC(=O)Cn1ncc2ccsc2c1=O)OC`, the “activity change, negative = growth inhibition” value was -4.15% (inactive).
With `Cc1cc(N2CCN(c3ccc(F)cc3)CC2)n2ncnc2n1`, the Potency was 16.4 µM (active).
With `CC(C)(C)c1ccc(C(=O)C[N+]2(C)CCCc3ccccc32)cc1` (stereo unspecified), the Potency is 1.58 µM (active).
Regarding `CCn1c(SCC(=O)NCC2CCCO2)nc2ccccc21` (stereo unspecified), the Potency entry is “inactive”.
`CCOc1ccc(N(CC)S(=O)(=O)N2CCCC(C(=O)Nc3ccc(C(C)=O)cc3)C2)cc1` (stereo unspecified): the Potency was 23.1 µM (active).
As for `COc1cccc(NC(=S)C(C#N)=C2N(C)c3ccccc3N2C)c1`, the “activity change, negative = growth inhibition” value is 3.59% (inactive).
The same measure, in the same setting: then `C[C@]12c3[nH]c4ccc(Cl)cc4c3CCN1C(=O)[C@@H](CC(=O)NCCCn1ccnc1)C[C@@H]2C(=O)N1CCOCC1`, with -13.3% (inactive).
As for `O=C(CSc1nc2ccc(Nc3nc(N4CCOCC4)nc(N4CCOCC4)n3)cc2s1)NCc1ccco1`, the Potency was 13 µM (active).
`CCN(C(=O)Cn1cc(S(=O)(=O)N2CCN(c3ccccc3F)CC2)c2ccccc2c1=O)c1ccc(C)c(C)c1`: the Potency was 10.3 µM (active).
For the molecule `Cc1ccc(OCCCn2c(=O)oc3ccccc32)cc1`, the “activity change, negative = growth inhibition” value is 11.2% (inactive).
Still for that read-out and setting: then `Cc1cc(C)cc(OCc2nnc(SCC(=O)OC3CCCCC3)o2)c1`, with -0.322% (inactive); and `CNc1nc(=O)n(C2CCCO2)cc1C` (stereo unspecified), with -0.128% (inactive).
For the molecule `CCOC(=O)N1CCC(Nc2c(NCCCN3CCN(CC)CC3)c(=O)c2=O)CC1`, the “activity change, negative = growth inhibition” value was -10.5% (inactive).
The same measure, in the same setting: as for `CCOC(=O)CSc1nnc(CNc2ccc(F)cc2)o1`, the figure is -5.09% (inactive); as for `CCc1c(C)nc(N)n2c(SCC(=O)NC3CCCCC3)nnc12`, -6.99% (inactive).
For the molecule `CC(=O)c1sc2nc(SCC(=O)N3CCCCC3)[nH]c(=O)c2c1C`, the “activity change, negative = growth inhibition” value was -1.59% (inactive).
Turning to `CCCc1nc2ccccc2c(C(=O)OCc2nnc(-c3cc(OC)c(OC)c(OC)c3)o2)c1CC`, the Potency is 23.1 µM (active).
Turning to `CCOC(=O)N1CCN(C(=O)CSc2nnc(-c3c[nH]c4ccccc34)n2CCOC)CC1`, the Potency is 20.6 µM (active).
